Experiments:
Format in all cases: functional
[1] = test system: Plasmodium falciparum; assay: GSK_TCMDC: Inhibition of Plasmodium falciparum 3D7 in whole red blood cells, using parasite LDH activity as an index of growth. Test compounds present at 2uM
[2] = test system: Plasmodium falciparum; assay: GSK_TCMDC: Inhibition of Plasmodium falciparum Dd2 in whole red blood cells, using parasite LDH activity as an index of growth. Test compounds present at 2uM
[3] = test system: HepG2; assay: GSK_TCMDC: Percent inhibition of human HepG2 cell line. Test compounds present at 10uM.

| Compound | Inhibition [1] [%] | Inhibition [2] [%] | Inhibition [3] [%] |
| --- | --- | --- | --- |
| Nc1c(Cl)cc(C(O)CNCCCCCCOCCC=C2CCOCC2)cc1Cl (stereo not drawn) | 100 | 9 | 7 |
| c1ccc(-c2cc(NCc3cccc4ccccc34)c3[nH]ncc3n2)cc1 | 93 | 5 | 7 |
| O=C(Nc1cccc(-c2cc(-c3c(Cl)cccc3Cl)no2)c1)c1cncc(-c2cccs2)c1 | 91 | 39 | 0 |
| Cc1cc(NCCc2ccc(O)cc2)nc(NCC(c2ccccc2)c2ccccc2)n1 | 100 | 77 | 22 |
| Cc1ccc2nc(N/C(N)=N/C(=O)NC3CCCCC3)nc(C)c2c1 | 99 | 94 | 8 |
| CC(C)Cc1nc(N)nc(N)c1-c1ccc(Cl)cc1 | 96 | 3 | 5 |
| Cc1cc(-c2ccc3c(c2)CCN(CCCOc2ccc4c(c2)CCN4C(=O)/C=C/c2ccccc2Cl)CC3)no1 | 88 | 50 | 52 |
| CCN(CC)CCN(Cc1ccc(-c2ccc(C(F)(F)F)cc2)cc1)C(=O)Cn1cc(Cc2cnn(C)c2)c(=O)nc1/C=C/c1ccc(F)cc1.O=C(O)C(O)C(O)C(=O)O | 96 | 91 | 6 |
| COc1cc2nc(N3CCC(CNC(=O)c4ccc(-c5ccccc5)cc4)CC3)nc(N)c2cc1OC | 93 | 92 | 11 |
| Cc1ccccc1Cn1c(CN2CCC(C(=O)NC3CC3)CC2)cc2ccccc21 | 97 | 96 | 7 |
| CC(C)(C)OC(=O)C1CCCN(Cc2ccc(-c3cccc(-c4nc5ccccc5[nH]4)c3)cc2)C1.O=C(O)C(F)(F)F (stereo not drawn) | 93 | 27 | 37 |

Source: ChEMBL document CHEMBL1157539, “Thousands of chemical starting points for antimalarial lead identification” (Nature, 2010)
